Only some compounds are listed: those with a hit (about 3.1% of all), similar ones and a draw of the others.
RAD54 inh = RAD54 (human) branch migration inhibition | Q92698 | RAD54 Holliday junction branch migration, FAM/BHQ fluorescence | inhibition, % at 10.4 µM | hit rate 0.14% among 360,000;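 active = mean normalized replicate activity at least 40 and at least half of replicates scoring 40 or more; inconclusive = only one of the two criteria met; inactive = mean below 40 and under half of replicates reaching 40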;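 note: inhibitors cause a drop in the FAM fluorescence signal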
Target sequence (Q92698 whole entry, looked up): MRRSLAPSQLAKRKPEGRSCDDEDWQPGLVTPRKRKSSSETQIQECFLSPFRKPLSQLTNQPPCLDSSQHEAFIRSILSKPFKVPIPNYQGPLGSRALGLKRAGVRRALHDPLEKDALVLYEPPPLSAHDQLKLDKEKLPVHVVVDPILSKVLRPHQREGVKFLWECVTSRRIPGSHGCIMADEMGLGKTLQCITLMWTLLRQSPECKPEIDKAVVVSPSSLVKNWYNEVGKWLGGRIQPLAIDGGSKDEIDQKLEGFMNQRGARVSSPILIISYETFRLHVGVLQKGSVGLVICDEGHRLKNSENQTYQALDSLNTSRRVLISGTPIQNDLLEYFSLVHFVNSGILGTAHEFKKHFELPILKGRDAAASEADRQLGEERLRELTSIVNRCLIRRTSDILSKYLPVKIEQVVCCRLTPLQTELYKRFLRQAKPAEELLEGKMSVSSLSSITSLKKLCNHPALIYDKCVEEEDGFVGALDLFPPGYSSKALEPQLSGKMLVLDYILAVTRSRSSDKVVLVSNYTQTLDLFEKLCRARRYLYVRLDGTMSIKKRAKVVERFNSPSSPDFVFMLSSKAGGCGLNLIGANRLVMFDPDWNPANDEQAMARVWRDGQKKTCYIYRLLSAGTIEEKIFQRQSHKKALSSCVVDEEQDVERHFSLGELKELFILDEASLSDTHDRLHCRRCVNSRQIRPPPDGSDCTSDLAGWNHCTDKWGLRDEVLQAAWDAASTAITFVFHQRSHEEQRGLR
DENV2 CPE rescue = DENV2-induced cell death inhibition; DENV2-infected cells, cytopathic effect rescue, plate reader; CPE inhibition, % at 9.99 µM; hit rate 1.7% among 350,000; in the data active = CPE inhibition above about 20%, passing the limit was not always enough; inconclusive = no clear call, values can overlap the other calls; tested in BHK-21 cells
INS-1E GSIS act = GLuc luminescence reporter in INS-1E cells, primary screen for activators of glucose-dependent secretion of insulin; INS-1E GLuc reporter insulin secretion, 2-3 h; activation, % at 16.6 µM; hit rate 0.61% among 370,000; AID 743287;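 active = lowest replicate activation of at least 40%, so every replicate reaches that level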
dFosB activator = activators of mouse delta FosB homodimer | P13346 | purified delta FosB, TAMRA-CDK5 oligo fluorescence polarization; percent of positive-control signal above neutral wells | activation, % at 25 µM | hit rate 0.99% among 340,000 | AID 493131;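 active = mean activation above about 17%, with every replicate also reaching it, limit read from the data, passing the limit was not always enough; inconclusive = only one of the two conditions met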
RAD52 anneal inh = blocks human RAD52 DNA annealing. hit rate 0.46% among 360,000. recombinant RAD52 DNA annealing, FRET fluorescence. inhibition, % at 18.7 µM;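 active = every replicate showing at least 50% inhibition; inconclusive = mean inhibition at least 50% but not in every replicate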
MLL AF4-AF9 inh = inhibitors of human MLL-AF4/AF9 interaction | AID 651704 | P42568 | inhibition, % at 10 µM | hit rate 0.47% among 350,000 | AlphaScreen, biotin-AF4 peptide binding to FLAG-AF9;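 active = every replicate reaching a set inhibition limit, whatever the replicate mean, cut at about 25% in these data; inconclusive = mean inhibition reaches that limit but some replicates miss it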
Numbers stand for hits; n = inactive; u = inconclusive; x = no result given.

SMILES	RAD54 inh	DENV2 CPE rescue	INS-1E GSIS act	dFosB activator	RAD52 anneal inh	MLL AF4-AF9 inh
CN1CCN(C(=O)C[C@H]2CC[C@@H]3[C@H](COC[C@@H](O)CN3CC3CCOCC3)O2)CC1	n	n	n	x	n	n
COc1cc(NC(=O)CN2CCC(Cc3ccccc3)CC2)c(C)cc1[N+](=O)[O-]	n	x	57.9	n	x	x
COc1ccc2nc(NC(=O)c3ccc([N+](=O)[O-])o3)sc2c1	n	21	n	n	n	n
COc1ccccc1C(=O)Nc1ccc2c(c1)CN(Cc1cnc(C)s1)CC2	n	32.9	n	n	n	n
Cc1cccc(NC(=O)c2cc(-c3cc(Cl)ccc3O)n[nH]2)c1	n	x	x	n	x	x
COc1cccc(C(NC(C)=O)c2nc(/C=C/c3ccccc3)cs2)c1 (stereo not drawn)	n	30	n	x	n	n
CN(C)c1ccc2c(c1)[C@@H]1C[C@H](CC(=O)N3CCc4ccccc4C3)O[C@@H](CO)[C@@H]1O2	n	n	n	x	n	n
O=C(N/N=C/c1ccccc1)c1ccco1	x	n	n	n	n	n
COc1ccc(C(=O)NCc2nnc(SCC(=O)NO)n2Cc2ccccc2)cc1	x	u	n	n	n	26
O=C(Nc1ccc(Cl)cc1)N(Cc1nc2ccccc2c(=O)[nH]1)Cc1cccs1	n	x	n	n	x	x
CN(CC(=O)Nc1ccc(F)cc1)C(=O)COC(=O)c1nc(Cl)ccc1Cl	n	73	n	x	n	n
CN1c2ccc(-c3cccc(C#N)c3)cc2[C@@H]2[C@@H](CCN2C(=O)Nc2cc(F)ccc2F)[C@@H]1CO	n	n	n	x	n	n
COCCNC(=O)c1cc2cc3ccc(OC)cc3nc2o1	n	25	n	n	n	n
COc1ccccc1N1CCN(Cc2cc3c(cc2Br)OCCO3)CC1	n	n	n	n	n	n
CCc1ccc(/C=C2\SC(=S)N(CCCC(=O)Nc3nccs3)C2=O)cc1	n	x	121.5	n	x	x
CCC(=O)Nc1ccc2c(c1)C(=O)N(C)C[C@@H](OC)[C@H](C)CN[C@@H](C)CO2	n	u	n	x	n	n
C[C@@H]1CCCCO[C@H](CN(C)C(=O)Nc2ccc(C(F)(F)F)cc2)[C@H](C)CN([C@@H](C)CO)C(=O)c2cc(NS(=O)(=O)c3cccs3)ccc2O1	n	37	n	x	n	n
O=C(N/N=C/c1cccc(OC(=O)c2cccc(Br)c2)c1)c1cccnc1	n	n	n	n	n	n
O=C(Nc1ccc(F)cc1)N1C[C@H]2[C@@H](c3ccccc31)[C@@H](CO)N2C(=O)c1ccccc1	n	n	n	x	n	n
Cc1ccc(S(=O)(=O)N2CCCCC2)cc1NC(=O)CCCOc1ccccc1	n	n	n	n	n	n
CC(C)(C)[S@@](=O)N1Cc2cc(C(=O)NCc3ccccc3F)nc(-c3cccc(-c4ccncc4)c3)c2[C@H]1CCO	n	n	n	x	n	n
CCC(=O)N1CC2(C1)[C@H](c1ccccc1)[C@H](CO)N2CC1CCOCC1	x	70.4	n	x	n	n
COC(=O)[C@H](Cc1ccccc1)N1CC2=C[C@@H](C3CC3)n3c(=O)n(C)c(=O)n3[C@H]2[C@@H]1[C@@H](O)Cc1ccccc1	n	n	x	x	n	n
COc1ccc(C#Cc2ccc([C@@H]3[C@@H](CO)N4CCCCN(C(=O)c5ccncc5)C[C@H]34)cc2)cc1	n	28.5	n	x	n	n
C/C=C/c1ccc([C@@H]2[C@H](CO)N(Cc3cncnc3)C23CN(C(=O)COC)C3)cc1	x	22.1	n	x	n	n
SMILES	RAD54 inh	DENV2 CPE rescue	INS-1E GSIS act	dFosB activator	RAD52 anneal inh	MLL AF4-AF9 inh
Cc1ccc([C@@H]2[C@@H]3C(=O)N(c4ccccc4)C(=O)[C@@H]3[C@]3(C)C(=O)N(CC4CC4)CC(=O)N23)o1	n	50	x	n	n	n
CN(C)C(=O)COC(=O)c1ccccc1Sc1ccccc1C#N	x	n	n	n	n	n
COc1ccc2c3c([nH]c2c1)[C@H](CO)N(S(=O)(=O)c1cn(C)cn1)CC31CCN(Cc2ccccc2F)CC1	x	n	n	x	n	n
CCCCCCN(C(=O)CCCCCN1C(=O)NC(c2ccc(-c3ccccc3)cc2)C(C(=O)OCc2ccccc2)=C1C)C(C(=O)NCCCC)C1CCCCC1 (stereo not drawn)	x	n	n	x	n	n
C[C@@H]1CN([C@H](C)CO)C(=O)c2ccccc2-c2ccccc2CO[C@H]1CN(C)C(=O)c1cc(Cl)cc(Cl)c1	x	29	n	x	n	n
C[C@H](CO)N1C[C@H](C)[C@H](CN(C)C(=O)NC2CCCCC2)Oc2ccc(N(C)C)cc2CC1=O	n	n	n	x	n	n
CCCNC(=O)C[C@@H]1C[C@H]2c3cc(NC(=O)C4CCOCC4)ccc3O[C@H]2[C@@H](CO)O1	n	n	n	x	n	n
Cc1cccc(-n2nnnc2SCC(=O)c2cc(C)n(CC3CCCO3)c2C)c1 (stereo not drawn)	n	x	n	n	x	x
CN1[C@@H]2Cn3c(ccc(-c4ccncc4)c3=O)[C@H]1[C@@H](C(=O)NC1CCCCC1)[C@@H]2CO	n	n	n	x	n	n
COc1ccc(NC(=O)N2CCCCN3[C@H](CO)[C@@H](c4ccc(C#Cc5ccccc5)cc4)[C@@H]3C2)cc1	n	n	x	x	71.2	n
CN(C)C(=O)c1ccc(-c2ccccc2[C@@H]2[C@@H](CO)N(C(=O)C3CCCCC3)[C@H]2C#N)cc1	x	29	n	x	n	n
O=C(C[C@@H]1C=C[C@@H](NC(=O)C2CCOCC2)[C@H](CO)O1)NCC1CCCCC1	n	n	n	x	n	n
CCOC(=O)C1=C(COC(=O)Cc2ccccc2F)NC(=O)NC1C (stereo not drawn)	n	n	42	n	n	n
C[C@@H]1CCCCO[C@@H](CN(C)C(=O)Nc2ccccc2)[C@@H](C)CN([C@@H](C)CO)C(=O)c2cc(NC(=O)Nc3ccc(C(F)(F)F)cc3)ccc2O1	x	n	n	x	n	35.3
CCOc1ccc(NC(=O)Nc2cc(C(C)C)c(O)cc2C)cc1	n	n	n	n	n	n
OC(CNCCC(c1ccccc1)c1ccccc1)COc1ccccc1 (stereo not drawn)	x	n	n	n	n	n
COc1ccccc1C(=O)Nc1ccc2c(c1)C(=O)N(C)C[C@@H](OC)[C@@H](C)CN(C)[C@@H](C)CO2	n	n	n	x	n	n
Cc1ccc(NC2=C(Cl)C(=O)c3ccccc3C2=O)cc1	n	83	n	n	n	n
COc1ccc(S(=O)(=O)N(C)C[C@@H]2OCCCC[C@@H](C)Oc3ccc(NC(=O)c4ccccc4)cc3C(=O)N([C@H](C)CO)C[C@H]2C)cc1	n	n	n	x	n	n
O=c1[nH]nc(-c2cccs2)c2ccccc12	n	n	172	n	n	n
